Compound activity deposited in PubChem BioAssay by National Center for Advancing Translational Sciences (NCATS).
Tau fluor counter – counter-screen for tau fibril formation inhibitors; tau K18 P301L Alexa594 fluorescence, heparin fibrillization; Potency, µM (series often up to 57.7 µM), for inactives: at the top dose activity change, negative = decrease; 280,000 compounds, 0.93% hits; further: potency means the concentration at half of the fitted maximal effect; on the % scale 0 is the no-effect control and ±100 the full control effect; nearly all actives have a fitted effect of over 55% in size
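Human K18 P301L tau (15 uM unlabeled plus 0.24 uM Alexa 594-labeled, final) in 100 mM sodium acetate pH 7 was mixed with compound and 20 uM heparin and incubated 6 hr at 37 C.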
TR SRC2 fluor cs – Texas Red fluorescence interference in TRb-SRC2 counter-screen | TRb/SRC2 Texas Red total fluorescence interference | Potency, µM (doses to about 106 µM), without a hit: top-dose fluorescence change, negative = quenching | 280,000 compounds, 0.29% hits | AID 1479; active means well fitted curve in either direction with a large enough effect; inconclusive means small, poorly fitted or top-dose-only effect; further: potency means the concentration at half of the fitted maximal effect; on the % scale 0 is the no-effect control and ±100 the full control effect
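Human TRβ ligand-binding domain (0.6 uM) and Texas Red SRC2 peptide (20 nM) in Tris buffer with 1 uM T3 and 5% DMSO were incubated with pinned compound for 5 hr at ambient temperature. Total fluorescence was computed as S + 2P (555/632 nm).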
Tau fibril FP – blocks human tau fibril formation measured by polarization; P10636; K18 P301L tau heparin fibrillization, Alexa594 FP, 6 h; Potency, µM (highest dose often 57.7 µM), for the others: at the highest dose activity, negative = inhibition, usual class: inhibitors; 280,000 compounds, 0.39% hits; AID 1468; further: potency means the concentration at half of the fitted maximal effect; on the % scale 0 is the no-effect control and ±100 the full control effect; nearly all actives have a fitted effect of over 55% in size
Target sequence (P10636 561-689 P618L limits assumed): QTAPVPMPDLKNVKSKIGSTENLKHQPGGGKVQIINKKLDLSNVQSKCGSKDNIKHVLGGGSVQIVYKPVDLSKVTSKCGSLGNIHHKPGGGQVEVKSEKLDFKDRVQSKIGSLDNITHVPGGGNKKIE
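K18 P301L tau (15 uM unlabeled/0.24 uM Alexa 594-labeled, final) + compound + heparin 20 uM final; 100 mM NaOAc pH 7; 6 hr 37 C; ThT 30 uM final added, 1 hr RT; FP ex 555/em 632 nm.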
TRb-SRC2 inh – TRbeta-SRC2 interaction inhibition. TRbeta-SRC2 peptide binding, fluorescence polarization; receptor liganded with 1 µM T3. Potency, µM (doses to about 106 µM), for inactives: at the top dose activity change, negative = inhibition, actives largely listed as inhibitors. 280,000 compounds, 0.065% hits;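 further: potency means the concentration at half of the fitted maximal effect; plate controls were bound peptide for no effect and peptide without receptor for full effect; nearly all actives have a fitted effect of over 50% in size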
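Polarization signal, normalized between peptide-alone and full complex controls, measured compound effects on T3-liganded human TRb LBD (0.6 uM) binding 20 nM Texas Red SRC2 peptide after 5 hr.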
RGS12 GoLoco inh-1 – blocks human Gai1 binding to RGS12 GoLoco peptide, red readout | P63096 | Gai1:RGS12 GoLoco peptide FP, rhodamine, 10 min | Potency, µM (highest dose often 61.6 µM), inactives show at the highest dose activity, negative = inhibition, most hits filed as inhibitors | 230,000 compounds, 0.44% hits; active means well fitted inhibition curve with a large enough effect, not every such curve was filed as active; inactive means no such curve, though single readings can be large or run the other way; further: potency means the concentration at half of the fitted maximal effect; on the % scale 0 is the no-effect control and ±100 the full control effect; nearly all actives have a fitted effect of over 30% in size
Target sequence (P63096 whole entry, looked up): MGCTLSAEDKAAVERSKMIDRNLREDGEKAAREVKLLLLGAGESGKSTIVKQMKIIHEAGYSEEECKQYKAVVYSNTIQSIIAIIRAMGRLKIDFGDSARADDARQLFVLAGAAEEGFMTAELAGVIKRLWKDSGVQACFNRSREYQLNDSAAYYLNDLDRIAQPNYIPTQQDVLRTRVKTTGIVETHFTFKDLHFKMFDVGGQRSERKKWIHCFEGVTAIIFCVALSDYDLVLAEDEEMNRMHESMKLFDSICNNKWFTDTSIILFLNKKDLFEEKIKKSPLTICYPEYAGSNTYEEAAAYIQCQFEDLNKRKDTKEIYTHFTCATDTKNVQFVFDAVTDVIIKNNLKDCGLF
Tau fibril ThT – blocks human tau fibril formation measured by thioflavin T; 270,000 compounds, 2.1% hits; AID 1460; P10636; Potency, µM (highest dose often 57.4 µM), inactives show at the top dose activity, negative = inhibition, most hits filed as inhibitors; recombinant tau K18 P301L, heparin-induced fibrillization, ThT fluorescence; further: potency means the concentration at half of the fitted maximal effect; on the % scale 0 is the no-effect control and ±100 the full control effect; nearly all actives have a fitted effect of over 55% in size
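Heparin-induced fibrillization of the P301L-mutant K18 repeat-domain fragment of human tau was followed by ThT binding in quantitative high-throughput format.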
RGS12 GoLoco inh-2 – confirmation of human RGS12 GoLoco motif inhibitors; shares compounds with RGS12 GoLoco inh-1; Potency, µM (highest dose often 57.1 µM), for inactives: top-dose activity, negative = inhibition, most hits filed as inhibitors; 110 compounds, 50% hits; Gai1/rhodamine-RGS12 GoLoco peptide fluorescence polarization
Tau fibril TEM – Inhibits human tau fibrillization; shares compounds with Tau fibril ThT; recombinant tau K18 P301L fibrillization, TEM grading; hits give high values; fibril grade (0 = clumped fibrils, 4 = only tiny pieces) (test concentration not listed); 45 compounds, 70% hits; AID 1719;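 active means compounds whose electron micrographs showed tau fibrils broken into shorter filaments or fragments, graded high on fibril breakup; inconclusive means micrographs gave an unclear fibril picture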
tau sediment – reduces sedimented tau K18 P301L aggregates | recombinant tau K18 P301L (four-repeat tau fragment), sedimentation SDS-PAGE densitometry | AID 1720 | inhibition, % at 100 µM | shares compounds with Tau fibril ThT | 110 compounds, 50% hits; in the data active means inhibition above about 40%; inconclusive means no clear call, values can overlap the other calls; inactive means below about 18%
* marks the source's active call; other numbers are inactive results; ? = inconclusive; . = not tested or not shown; [ ] = remark or other dose. Compounds with a hit are over-represented: about 3.2% of the library has one in this group of screens. Unless noted, the call rests on the fitted dose curve; in most records, active means well fitted curve in the direction sought with a large enough effect; inconclusive means small, poorly fitted or top-dose-only effect, or another doubt; inactive means no such curve, though single readings can be large; an effect the other way counts as inactive or inconclusive.

SMILES	Tau fluor counter	TR SRC2 fluor cs	Tau fibril FP	TRb-SRC2 inh	RGS12 GoLoco inh-1	Tau fibril ThT	Tau fibril TEM	tau sediment	others
O=S(=O)(c1ccc(NC(=S)N/N=C/c2ccc(N3CCOCC3)cc2)cc1)N1CCOCC1	?	-1%	14%	5%	7%	?	.	11
Cn1[nH]c(CSc2ccc(Cl)cc2)cc1=O	?	-4%	?	-1%	5%	?	.	16
CCN=c1scc(-c2cccs2)n1/N=C/c1cc(OC)ccc1O	?	-2%	?	5%	-2%	?	.	.
COc1cc(/C=C2\SC(N)=NC2=O)ccc1OCC(=O)Nc1ccc(C)cc1	-22%	0%	?	-3%	37%	?	.	.
CCOC(=O)c1nn(-c2ccccc2)c(=O)c2c(N)scc12	?	-8%	?	4%	-10%	8.9µM*	2*	73*
CCOCCCNc1nc2c(C)cccn2c(=O)c1/C=C1\SC(=S)N(CC(C)C)C1=O	-9%	-2%	2%	-2%	244%	-14%	.	.
COc1ccc(C2CC(=O)Oc3c(C(CCN4CCCC(C)C4)c4cc(OC)c(OC)c(OC)c4)c(OC)cc(OC)c32)cc1 (configuration not stated)	.	1%	.	-2%	.	.	.	.
CCOC(=O)c1c(C=O)c(C)n(Cc2ccc(Cl)cc2)c1C	-13%	-2%	2%	-4%	-7%	?	.	.
CC1=CN2C(=N)/C(=C/c3ccco3)C(=O)N=C2S1	-8%	0%	6%	12%	9%	?	.	.
COc1ccc(OC/C(O)=C(\C#N)c2nc3ccccc3[nH]2)cc1	-9%	1%	-3%	-14%	-6%	-19%	.	.
C=CCOC[C@@H]1CN2[C@H](c3ccc(Br)cc3)[C@@H](C)CC[C@H]2C(=O)O1	-2%	1%	-1%	7%	0%	-1%	.	.
Cc1cc(C)c2c(=O)n(CC(=O)Nc3ccc(Cl)cc3)sc2n1	-27%	-7%	?	-2%	25µM*	.	.	.	RGS12 GoLoco inh-2=?
COC(=O)c1c(NC(=O)CCCOc2ccc(C)cc2)sc2c1C(C(=O)OC)CC2 (configuration not stated)	?	6%	?	2%	.	7.9µM*	2*	56*
Cc1ccc(NC2=CC(=O)c3sc(C)nc3C2=O)cc1	.	-18%	.	?	.	.	.	.
COc1cc(/C=N/N=C2/NC(=O)C(CC(=O)O)S2)ccc1OCc1ccc(Cl)cc1 (configuration not stated)	4%	-19%	12%	5%	-2%	-8%	.	18
NCCCC[C@H](NC(=O)[C@@H]1CCCN1C(=O)[C@@H](N)CCCN=C(N)N)C(=O)N1CCC[C@H]1C(=O)N[C@@H](CCC(N)=O)C(=O)N[C@@H](CCC(N)=O)C(=O)N[C@@H](Cc1ccccc1)C(=O)O	.	-32%	.	-2%	.	.	.	.
Cc1ccc(S(=O)(=O)N(C)c2nc3ccccc3[nH]c2=S)cc1	-24%	-3%	?	-1%	-3%	1.1µM*	0	?
COC(=O)c1ccccc1NC(=O)CSc1nc2sc3c(c2c(=O)[nH]1)CCCC3	?	2%	14µM*	-2%	.	7.9µM*	2*	58*
Nc1scc2c(C(=O)N3CCOCC3)nn(-c3ccccc3)c(=O)c12	.	.	.	.	.	.	.	89*
Cc1cc(C(=O)N/N=C/c2cccs2)n[nH]1	10%	-1%	?	-6%	3%	4%	.	.
Cc1ccc(N2C(=O)SC(Cc3ccccc3)C2=O)cc1 (configuration not stated)	-24%	-1%	?	-10%	-14%	?	?	?
COc1cccc(N)c1	.	-2%	.	0%	1%	.	.	.
O=C(NCc1cccnc1)C1CCN(S(=O)(=O)c2cccs2)CC1	4.5µM*[quencher]	-3%	?	-6%	.	4µM*	.	13
CCOc1ccc2nc(C)cc(Nc3ccccc3OCC)c2c1	-16%	5%	-7%	1%	.	-15%	.	.
O=C(Nc1nnc(S(=O)(=O)Nc2ccccc2)s1)C1CCCCC1	?	2%	-18%	-1%	.	?	.	10
SMILES	Tau fluor counter	TR SRC2 fluor cs	Tau fibril FP	TRb-SRC2 inh	RGS12 GoLoco inh-1	Tau fibril ThT	Tau fibril TEM	tau sediment	others
Nc1nn(-c2ccccc2)c(=O)c2c(N)scc12	.	.	.	.	.	.	.	86*
COc1cccc(CNc2cccc3cccnc23)c1O	?	-9%	?	0%	-19%	28µM*	2*	?
Cc1nc2ccccc2oc1=O	?	-3%	10%	2%	0%	?	.	13
COC(=O)CSc1nc2ccc(NC(=O)CSc3nnnn3Cc3ccccc3)cc2s1	?	-2%	?	3%	8%	?	.	18
Nc1cc(-c2ccccc2)c[nH]c1=O	.	.	.	.	.	.	?	65*
Cc1cc(C)c2c(=O)n(CC(=O)Nc3cccc(F)c3)sc2n1	-23%	-9%	14µM*	2%	32µM*	14µM*	.	.	RGS12 GoLoco inh-2=32µM*
O=C(NCCCCN1CCOCC1)c1cc2ccccc2o1	.	5%	.	6%	.	.	.	.
O=C(NC1CCCCC1)C(c1cccnc1)N(C(=O)c1ccc(Cl)nc1)C1CCCCC1 (configuration not stated)	-4%	0%	2%	0%	3%	-5%	.	.
CN(C)C(=O)c1ccc(-c2cc[nH]c(=O)c2N)cc1	.	.	.	.	.	.	0	48*
Cc1nn(-c2ccccc2)c(N)c1N=O	0%	-5%	1%	0%	4%	-3%	.	.
CCc1ccc(S(=O)(=O)Nc2cc(SCC(=O)O)c(O)c3ccccc23)cc1	?	-6%	8.9µM*	-1%	8%	3.2µM*	4*	77*
O=C1C=CC(=O)c2c1ccc1c2ccc2ccccc21	.	-5%[53 µM]	.	1%[53 µM]	-20%[21.6 µM]	.	.	.
Fc1ccc2[nH]c3c(N4CCc5ccccc5C4)ncnc3c2c1	?	-2%	-4%	8%	9%	-6%	.	.
